# Compound activity deposited in PubChem by National Center for Advancing Translational Sciences (NCATS).
# Rows were chosen to be rich in hits. Some 2.4% of all compounds tested hit in one or more screens of this group.
# D2 ag-1: Beta-Arrestin HTS for Positive Allosteric Modulators of the Human D2 Dopamine Receptor: Agonists; D(2) dopamine receptor (Homo sapiens), P14416; DiscoveRx PathHunter D2 beta-arrestin, luminescence, 90 min; 100% = 57 uM dopamine signal; activation, % (no concentration beside the values); 360,000 tested, 0.084% active; AID 624465, 2012; in the data active means activation above about 40%; inconclusive means between about 15% and that limit
# Target sequence (P14416 whole entry, looked up): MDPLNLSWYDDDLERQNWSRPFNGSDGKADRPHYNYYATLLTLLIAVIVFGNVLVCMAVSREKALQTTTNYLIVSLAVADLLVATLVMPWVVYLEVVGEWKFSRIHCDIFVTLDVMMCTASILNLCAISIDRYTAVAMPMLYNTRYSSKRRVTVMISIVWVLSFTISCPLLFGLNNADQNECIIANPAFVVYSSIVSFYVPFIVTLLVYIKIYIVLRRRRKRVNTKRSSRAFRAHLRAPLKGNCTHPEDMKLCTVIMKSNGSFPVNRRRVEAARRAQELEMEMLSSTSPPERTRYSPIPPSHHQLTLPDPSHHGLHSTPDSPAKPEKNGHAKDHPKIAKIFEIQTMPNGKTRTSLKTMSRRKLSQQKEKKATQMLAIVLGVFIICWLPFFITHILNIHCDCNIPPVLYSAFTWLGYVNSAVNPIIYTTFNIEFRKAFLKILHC
#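 DiscoveRx PathHunter D2 beta-arrestin cells (2,100/well) attached overnight, then compound-stimulated 90 min at 37 C in HBSS/10 mM HEPES/0.1% Tween-20 buffer; beta-galactosidase complementation read by luminescence after 1 h at ambient temperature. Dopamine 57 uM final (EC100) as control.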
# D2 PAM-1: Beta-Arrestin HTS for Positive Allosteric Modulators of the Human D2 Dopamine Receptor: Potentiators | D(2) dopamine receptor (Homo sapiens), P14416 | potentiation, % (no concentration beside the values) | AID 624464, 2012 | 360,000 tested, 0.23% active | DiscoveRx D2 beta-arrestin cells, luminescence, 90 min; 100% = 57 uM dopamine signal; in the data active means potentiation above about 50%; inconclusive means mostly about 30% to 49%
#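 D2 cells co-treated with compound plus 50 nM dopamine (EC20) for 90 min at 37 deg C to detect potentiation. Beta-arrestin recruitment was read as enzyme-fragment luminescence after 1 h at ambient temperature. Full response was set by 57 uM dopamine.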
# D2 antag: HTS Assay for Allosteric Antagonists of the Human D2 Dopamine Receptor: Primary Screen for Antagonists; D(2) dopamine receptor (Homo sapiens), P14416; HEK293 TREx D2 cells, calcium flux, dopamine EC80; 340,000 tested, 2% active; inhibition, % at 10 µM; in the data active means inhibition above about 30%; inactive means below that, where a call was filed
#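 Overnight-induced (tetracycline, 30 C) HEK293 T-REx cells carrying force-coupled D2 receive a no-wash calcium dye, then compound, then EC80 dopamine at 180 s; signals are read kinetically throughout.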
# D2 ag-2: HTS Assay for Allosteric Agonists of the Human D2 Dopamine Receptor: Primary Screen for Agonists; D(2) dopamine receptor (Homo sapiens), P14416; HEK293 T-REx D2 cells, calcium flux agonist mode; activation, % at 2 µM; 340,000 tested, 0.53% active; AID 485358, 2010;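 active means activation over 3 SD above normal in the single-dose calcium agonist read, cut at about 30% in these data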
#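 Tetracycline-induced HEK293 T-REx cells with force-coupled D2 receptor, plated overnight at 30 C, loaded with no-wash calcium dye. After a 10 s baseline, compound was pin-added and calcium flux read kinetically for 180 s; calcium rises flagged agonists.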
# D2 PAM-2: HTS Assay for Positive Allosteric Modulators of the Human D2 Dopamine Receptor: Primary Screen for Potentiators; D(2) dopamine receptor (Homo sapiens), P14416; HEK293 T-REx D2, calcium flux, EC20 dopamine potentiation; potentiation, % at 10 µM; 340,000 tested, 0.34% active;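 active means potentiation over 3 SD above the plate norm, cut at about 30% in these data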
#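 Tetracycline-induced HEK293 T-REx cells force-coupled to calcium signalling expressed D2; compounds were pin-added after a 10 s baseline, read kinetically 180 s, then an EC20 dopamine challenge followed with a further 180 s calcium read.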
# D3 ag: qHTS of D3 Dopamine Receptor Agonist: D3 Dopamine Receptor B-arrestin Agonist Confirmatory Assay | Potency, µM (series often up to 76.9 µM), hits mostly activators | shares compounds with D2 ag-2 | 2,300 tested, 4% active | DiscoveRx D3 beta-arrestin cells, luminescence, 90 min; further: nearly all actives have a fitted effect of over 70% in size
# D2 ag-3: qHTS of D3 Dopamine Receptor Agonist: D2 Dopamine Receptor B-arrestin Agonist Counterscreen; DiscoveRx PathHunter D2 beta-arrestin, luminescence, 90 min; response scale: percent relative to full dopamine signal; 2,300 tested, 5.9% active; AID 720507, 2013; Potency, µM (doses to about 76.9 µM), most hits filed as activators; shares compounds with D2 ag-2; further: nearly all actives have a fitted effect of over 70% in size
# A number is an active result; . = inactive; ? = inconclusive; / = no result given. Unless noted, the call rests on the fitted dose curve; in most records, active means well fitted activation curve with a large enough effect; inconclusive means small, poorly fitted or top-dose-only effect; inactive means flat fitted curve, though single readings scatter.
SMILES,D2 ag-1,D2 PAM-1,D2 antag,D2 ag-2,D2 PAM-2,D3 ag,D2 ag-3
COc1ccc(C(=O)CSc2nc3cccnc3n2C)cc1,.,.,.,.,.,/,/
O=[N+]([O-])c1ccc(Cl)c(CN2CCN(c3ncccn3)CC2)c1,.,.,33.2,.,.,.,.
CS(=O)(=O)N(Cc1ccc(Cl)cc1)c1ccc(C(=O)NCC2CCCO2)cc1 (stereo unspecified),.,.,.,.,.,/,/
CCOC(=O)C1(C(F)(F)F)N=C(C(F)(F)F)Nc2cc(C)c(C)cc21 (stereo unspecified),.,.,.,.,.,.,.
O=C(CSc1nc2sc3c(c2c(=O)n1-c1ccccc1)CCCC3)NCc1ccco1,.,.,.,.,.,/,/
O=C(Nc1ccccc1)/C(=C/c1ccc(O)cc1)NC(=O)c1ccco1,.,.,.,.,.,/,/
COCCCn1c(SCC(=O)c2c(N)n(C3CC3)c(=O)[nH]c2=O)nnc1-c1ccccc1Cl,.,.,/,/,/,/,/
COc1cccc(N2CCN(Cc3nc(N)nc(N4CCCc5ccccc54)n3)CC2)c1,?,.,59,56,.,.,?
O=c1c2oc3ccccc3c2n(Cc2ccccc2Cl)c(=O)n1Cc1ccc2c(c1)OCO2,/,/,/,.,.,/,/
CCCN(CCC)c1cc(C)nc2nc(-c3ccc(Cl)cc3)nn12,/,/,/,.,.,/,/
CN1CCN(CCCNC(=O)CN2C(=O)COc3ccccc32)CC1,.,.,.,.,.,/,/
COc1ccc(CCNC(=O)CCCn2c(=O)c3cccn3c3ccc(F)cc32)cc1OC,/,/,/,.,.,/,/
CC(C)CCN1C(Nc2ccccc2)=NC[C@@H]1CC(C)C,.,.,.,.,.,/,/
COc1cccc(Nc2nc3ccc(C)cc3nc2-n2nc(C)cc2C)c1,/,/,/,.,.,/,/
COc1cc(C=NCC2OCCc3ccccc32)cc(OC)c1 (stereo unspecified),.,.,.,42,.,.,.
Oc1cc2c(cc1CN1CCN(c3ncccn3)CC1)OCO2,96.2,?,83.4,85.5,.,?,0.562µM
COc1cc(C(=O)O/N=C(\N)Cc2ccc([N+](=O)[O-])cc2)cc(OC)c1OC,?,?,.,.,.,/,/
COc1cc(C(C)=O)ccc1OCC(O)CN1CCN(c2ccc(F)cc2)CC1 (stereo unspecified),.,.,40,41,.,.,.
Cc1cnc(C(=O)N2CCCC(N3CCN(c4cccc(C(F)(F)F)c4)CC3)C2)cn1 (stereo unspecified),.,.,.,.,.,.,.
COc1ccccc1CNC(=O)c1cc(Sc2cccc(Cl)c2)nc2ccccc12,/,/,/,.,.,/,/
COc1cccc(Cn2c(CNC(=O)CCc3ccccc3)nc3cccnc32)c1,/,/,/,.,.,/,/
Cc1ccccc1C(=O)Nc1ccc(S(=O)(=O)N2CCC(c3nc4ccccc4s3)CC2)cc1,/,/,/,/,.,/,/
Cc1ccc(S(=O)(=O)N(CC(=O)NCc2ccco2)C2CCCCC2)cc1,.,.,.,.,.,/,/
COc1ccccc1CNCC(=O)Nc1cc(S(=O)(=O)N2CCOCC2)ccc1Cl,.,.,85,.,.,.,?
CC1CCCC(C)N1C(=O)CN1C(=O)C(C)(C)Oc2ccc(C(=O)NC3CCCCC3)cc21 (stereo unspecified),.,.,.,.,.,/,/
SMILES,D2 ag-1,D2 PAM-1,D2 antag,D2 ag-2,D2 PAM-2,D3 ag,D2 ag-3
CCc1ccc(C(=O)NC(Cc2c[nH]c3ccccc23)C(=O)OCC(=O)c2ccc(Br)cc2)cc1 (stereo unspecified),/,/,/,.,.,/,/
COc1cccc(CN2CCN(Cc3cc(OC)c(OC)c(OC)c3)CC2)c1OC,.,.,.,.,.,.,.
CCNc1nc(NCC)nc(N(C#N)C(C)C)n1,.,.,.,.,.,/,/
Cc1ccc(CNC(=O)c2c3c(nc4ccccc24)C(=O)N(C2CCCCC2)C3)cc1,/,/,/,.,.,/,/
Cc1cc(C)cc(NC(=O)CCN2C(=O)c3ccccc3Sc3ncccc32)c1,/,/,/,.,.,/,/
Cc1ccc(OCC(O)CN2CCN(CCO)CC2)c(C)c1 (stereo unspecified),.,.,.,.,.,/,/
CCOC(=O)N1CCC(NC(=O)C(Cc2ccccc2)NC(=O)c2ccco2)CC1 (stereo unspecified),.,.,.,.,/,/,/
CCCCN1CCNC[C@@H]1c1ccccc1,.,.,.,.,.,.,.
COC(=O)CCC(C)N1CCC(Oc2ccc(C(=O)N3CCCC3)cc2)CC1 (stereo unspecified),.,.,.,52,.,.,.
Cn1c(C(=O)O)c(CC(=O)NCC2COc3ccccc3O2)c2ccccc21 (stereo unspecified),.,.,42,.,.,.,?
O=S(=O)(NCC(c1ccc2c(c1)OCO2)N1CCN(c2ccccc2)CC1)c1ccccc1 (stereo unspecified),?,.,80.5,71.3,.,.,?
Clc1cccc(Nc2ncnc3ccc(Br)cc23)c1,.,.,.,.,.,/,/
COc1ccc(Oc2ncc(CN3CCN(c4ccccc4)CC3)s2)cc1,42,.,76,72,.,?,5.6µM
COc1ccc(/C=c2\s/c(=C/C(=O)c3ccc(C)cc3)[nH]c2=O)cc1OC,.,.,.,.,.,.,.
N#Cc1ccccc1OCC(=O)OCCCOC(=O)COc1ccccc1C#N,.,.,.,62,.,.,.
OC(CN1CCN(c2ccccc2)CC1)c1c[nH]c2ccccc12 (stereo unspecified),.,.,54,.,.,.,.
CN(C)S(=O)(=O)c1ccc(NC(=O)/C=C/c2ccccc2Cl)cc1,?,.,.,.,.,?,.
O=C(CCNC(=O)c1ccc(Cl)cc1)NCCCN1CCOCC1,.,.,.,.,.,.,.
CCc1ccc(NC(=O)CN2C(=O)c3ccccc3Sc3ccc(C(=O)N4CCCC4)cc32)cc1,/,/,/,.,.,/,/
CNc1nc(N)c([N+](=O)[O-])c(NCc2ccccc2)n1,.,.,44,.,.,.,.
CC(=O)Nc1ccc(OCC(O)CN2CCN(c3ccc(F)cc3)CC2)cc1 (stereo unspecified),.,.,45,69,.,.,.
CCOc1cc(CNCCc2ccc(S(N)(=O)=O)cc2)ccc1OCc1ccc(Cl)cc1,.,.,65,.,.,?,?
